The list is not random: actives were taken first. Their share in the collection is about 8.3%.
Chronic BCR inh: blocks chronic active B-cell receptor signaling. ABC-DLBCL IkBa-CBG/CBR reporter, luminescence ratio, 4 h. 340,000 tested, 0.05% active. AID 493014. Potency, µM (doses to about 46.1 µM), without a hit: at the highest dose activity change, negative = inhibition, actives largely listed as inhibitors; active means well fitted inhibition curve with a large enough effect in the signal ratio, with a control signal flat, not every such curve was filed as active; inconclusive means small, poorly fitted or top-dose-only effect, or effect the other way, or a change in a side signal; the % refers to the signal ratio;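 further: potency means the concentration at half of the fitted maximal effect; plate controls were basal doxycycline-induced cells for no effect and cells given 10 µM MG132 for full effect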
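TMD8 ABC-DLBCL cells carrying doxycycline-inducible green luciferase fused to IkappaBalpha plus unfused red luciferase were exposed to compounds (up to 46 uM) for 4 hrs at 37C. Activity came from the overlap-corrected green/red luminescence ratio.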
MCF10A rerep: DNA re-replication induction in MCF 10a cells | MCF 10A DNA re-replication, Hoechst nuclear intensity, 48 h | Potency, µM (highest dose often 46.1 µM), without a hit: top-dose activity, positive = re-replication, usual class: activators | 350,000 tested, 2.9% active | AID 624296; further: potency means the concentration at half of the fitted maximal effect; % of control where 0% means no effect; nearly all actives have a fitted effect of over 50% in size
Giardia kill: Giardia lamblia killing; Giardia lamblia trophozoite viability; activity change, % at 7.66 µM, hits read low; 340,000 tested, 0.15% active; in the data active means activity change below about -80%; inconclusive means between about -30% and that limit;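 further: parasites exposed to compound for two days anaerobically before the ATP read; on the % scale 0 is the no-effect control and ±100 the full control effect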
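Anaerobic 48 hrs incubation at 37 deg C of 100 trophozoites/well with test compounds; ATPLite 1-Step luminescence, 15-30 min RT, reports cellular ATP as viability.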
RORgamma inh: inhibitors of mouse ROR gamma transcriptional activity | AID 2551 | Potency, µM (doses to about 53.6 µM), inactives show top-dose activity change, negative = inhibition, hits mostly inhibitors | Drosophila S2 Gal4-RORgamma UAS-luciferase reporter, 20 h | 310,000 tested, 5.4% active; further: potency means the concentration at half of the fitted maximal effect; on the % scale 0 is the no-effect control and ±100 the full control effect; nearly all actives have a fitted effect of over 60% in size
Target sequence (P51450 whole entry, looked up, the tested form may be a part): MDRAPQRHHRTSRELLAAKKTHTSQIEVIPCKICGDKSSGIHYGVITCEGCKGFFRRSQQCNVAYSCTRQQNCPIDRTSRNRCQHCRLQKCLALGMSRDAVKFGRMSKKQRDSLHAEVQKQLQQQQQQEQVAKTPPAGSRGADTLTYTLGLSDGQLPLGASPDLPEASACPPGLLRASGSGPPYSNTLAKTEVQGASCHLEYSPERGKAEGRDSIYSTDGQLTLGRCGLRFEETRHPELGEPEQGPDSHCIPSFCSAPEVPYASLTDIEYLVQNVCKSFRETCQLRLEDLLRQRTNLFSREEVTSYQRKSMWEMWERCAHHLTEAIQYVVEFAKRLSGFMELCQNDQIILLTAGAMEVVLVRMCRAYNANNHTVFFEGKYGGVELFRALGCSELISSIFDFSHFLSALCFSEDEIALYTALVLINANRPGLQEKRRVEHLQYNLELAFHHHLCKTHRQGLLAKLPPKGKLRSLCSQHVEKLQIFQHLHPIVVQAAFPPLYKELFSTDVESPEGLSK
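Using a luciferase readout, inhibitors were identified by reduced reporter activity in Drosophila cells coexpressing a copper-inducible Gal4–ROR gamma fusion and UAS-driven Photinus luciferase, incubated 20 hr after 700 uM copper sulfate.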
Gal4-VP16 FLuc: inhibits Gal4-VP16 luciferase reporter, ROR gamma counter-screen | Drosophila S2 Gal4-VP16 UAS-luciferase, luminescence, 20 h | 310,000 tested, 3.5% active | Potency, µM (highest dose often 53.6 µM), for inactives: at the highest dose activity, negative = inhibition, actives largely listed as inhibitors;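 further: Gal4-VP16 expression switched on by copper sulfate through the metallothionein promoter; potency means the concentration at half of the fitted maximal effect; on the % scale 0 is the no-effect control and ±100 the full control effect; nearly all actives have a fitted effect of over 50% in size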
SW480 rerep: DNA re-replication induction in SW480 cells; SW480 DNA re-replication, Hoechst DNA content imaging, 48 h; Potency, µM (series often up to 46.1 µM), without a hit: at the top dose re-replication activation, usual class: activators; 340,000 tested, 1.8% active; further: potency means the concentration at half of the fitted maximal effect; % of control where 0% means no effect; nearly all actives have a fitted effect of over 55% in size
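Per well, 250 cells were exposed to pinned compound for 48 hr. Nuclear DNA was visualised with Hoechst (40 min, 37 C) and total object intensity recorded by fluorescence scanning.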
* = called active by the depositor; u = inconclusive; x = no result given; [ ] = remark or other dose. Unless noted, the call rests on the fitted dose curve; in most records, active means well fitted curve in the direction sought with a large enough effect; inconclusive means small, poorly fitted or top-dose-only effect, or another doubt; inactive means no such curve, though single readings can be large; an effect the other way counts as inactive or inconclusive.

SMILES	Chronic BCR inh	MCF10A rerep	Giardia kill	RORgamma inh	Gal4-VP16 FLuc	SW480 rerep
O=C(/C=C/c1ccc([N+](=O)[O-])cc1)NCc1ccccn1	0%	u	-1	27%	-1%	0%
[O-][n+]1c2ccccc2c2n1CCCN=C2c1ccc(Cl)cc1	u	-22%	-84*	x	x	20%[9.22 µM]
O=[N+]([O-])c1ccc(OCc2n[nH]c(=S)n2-c2ccccc2)cc1	1%	u	23	0.32µM*	u	-7%
O=C(COC(=O)CNC(=O)c1ccc([N+](=O)[O-])o1)Nc1ncc(C(F)(F)F)cc1Cl	1%	16µM*	u	x	x	8%
CCCCNC(=S)NC(=O)c1ccc(Cl)cc1Cl	6%	1%	-2	16µM*	u	-3%
CCOc1ccccc1/C=N/n1c(COc2ccccc2)n[nH]c1=S	-3%	8%	-9	4.5µM*	u	-5%
CCn1c(SCc2nc3ccccc3c(=O)[nH]2)nc2ccccc2c1=O	u	-4%	7	13%	-13%	-4%
COc1ccc(-c2cc(-c3ccc(OC)cc3)c(C#N)c(SC)n2)cc1	u	21µM*	-4	u	1%	23%
COc1ccc(OC)c(N(CC(=O)NCCSC2CCCCC2)S(=O)(=O)c2ccccc2)c1	0%	16%	4	1%	-8%	17%
COC(=O)c1ccc(-n2c(C)cc(C(=O)CCl)c2C)cc1	u	12µM*	3	11µM*	-93%	u
CCOC(=O)Nc1nc(-c2ccccc2)c(C(=O)c2ccc(Cl)cc2)s1	u	u	-9	-17%	-4%	2.9µM*
CC(NC(=O)Cc1ccccc1)C(c1ccccc1)N1CCOCC1 (centres undefined)	6%	-4%	-23	-9%	3%	-6%
CCCOc1ccc(C(=O)CCC(=O)Nc2ccc(N3CCN(C)CC3)cc2)cc1	u	u	2	x	x	-14%
CCn1cc(S(=O)(=O)Nc2ncccn2)cn1	0%	-6%	-11	-17%	-3%	3%
COc1ccc(N=C2C(=O)Nc3ccccc32)cc1	-9%	23%	21	8%	-7%	u
CCOc1ccc2nc(NC(=S)N(C)C)sc2c1	u	10%	9	1µM*	1.8µM*	-2%
N#CC1=C(N)Oc2c(ccc3cccnc23)C1c1ccccc1 (centres undefined)	u	15µM*	6	-25%	-4%	5.2µM*
C=CCn1c2ccccc2c(=O)c2cc(C#Cc3cc(OC)cc(OC)c3)ccc21	-1%	u	-14	x	x	6.5µM*
O=C(CNC(=O)c1ccccc1)N/N=C/c1ccc([N+](=O)[O-])o1	u	-1%	u	-28%	18µM*	u
Cc1ccc2nc(N/N=C\c3ccc([N+](=O)[O-])o3)nc(-c3ccccc3)c2c1	u	u	-99*	10µM*	1%	u
CCCC12CN3CCN(CC(C3)/C1=N\NC(=O)c1ccc(C(C)(C)C)cc1)C2	-5%	2%	-5	-44%	-10%	-1%
CC(C)(C)c1cc(NC(=O)CCl)n(-c2ccccc2)n1	u	u	-14	u	u	-93%
Cc1cccc(N(Cc2ccccc2)C(=O)Cc2ccc(S(=O)(=O)N3CCOCC3)s2)c1	2%	21%	1	x	x	7%
O=C(/C=C\c1ccc(-c2ccccc2)o1)c1ccccc1	u	23µM*	-22	13%	-26%	18%
Cc1c(C2CCN(CCc3ccccc3)CC2)noc1-c1ccc(Cl)cc1	x	x	x	-45%	u	x
SMILES	Chronic BCR inh	MCF10A rerep	Giardia kill	RORgamma inh	Gal4-VP16 FLuc	SW480 rerep
N/C(=N\S(=O)(=O)c1cccs1)c1ccccc1	15%	-1%	-7	15%	5%	-2%
COC(=O)/C=C1\SC(=Nc2ccccc2)NC1=O	u	16%	-9	-14%	-11%	u
C#CCOCCOCCOCCNc1nc(N2CCN(C(=O)CCCCCCCCCCNC(=O)[C@H](CCCCN)n3cc(C)nn3)CC2)nc(N2CCN(C(=O)CCCCCCCCCCNC(=O)[C@@H]([C@H](C)O)n3cc(C)nn3)CC2)n1	u	u	-16	x	x	-2%
Cc1cc2oc(=O)cc(CN3CCOCC3)c2c(C)c1Cl	1%	1%	-18	-10%	1%	-2%
O=C(CCC(=O)N1CCN(c2ccc(Cl)c(Cl)c2)CC1)c1ccccc1	-1%	u	11	27%	-27%	-2%
CC(=O)Nc1ccc(NS(=O)(=O)c2ccc3c(c2)oc(=O)n3C)cc1	0%	-3%	-20	3%	-7%	u
CC(=O)N(CCC(Cc1ccccc1)c1ccc2c(c1)OCO2)Cc1ccc(Cl)cc1 (centres undefined)	u	16µM*	8	-9%	7%[0.365 µM]	u
CC(C)CCNC(=O)CN(Cc1ccc(F)cc1)C(=O)CCC(=O)Nc1ccccn1	4%	2%	-16	13%	-5%	-14%
O=C1CC(Nc2ccc(N3CCOCC3)cc2)C(=O)N1c1ccccc1 (centres undefined)	12%	8.2µM*	-6	40%	7%	u
COc1ccc(NS(=O)(=O)c2csc(C(=O)Nc3ccccc3)c2)cc1	0%	u	-3	13µM*	20µM*	-2%
Cc1cccc(NC(=O)CSc2cc(C)c(C#N)c3nc4ccccc4n23)c1	-9%	5%	-19	0.79µM*	u	2.9µM*
COc1ccc(C(C)(C)C)cc1NC(=O)CCN1C(=O)NC(C)(C)C1=O	2%	-3%	-27	x	x	3%
Cc1ccccc1NC(=S)N(Cc1ccco1)C(C)c1ccccn1 (centres undefined)	4%	-2%	15	13µM*	u	-2%
O=C(N[C@@H](Cc1ccccc1)C(=O)OCc1ccccc1)c1nc[nH]c1C(=O)NC(c1ccccc1)c1ccccc1	25%	u	9	3.5µM*	5.6µM*	22%
Cn1nc(-c2ccc(Cl)cc2)nc2c(=O)n(C)c(=O)nc1-2	u	x	-103*	u	-80%	x
Cn1c(-c2cccc3ccccc23)n[nH]c1=S	5%	-3%	-10	10µM*	u	-8%
CCNC(=O)Nc1nc2ccccc2s1	u	-1%	-17	8%	-1%	u
Cc1cc(C)nc(-n2ncc3c2CC(c2ccccc2)CC3=O)n1 (centres undefined)	-5%	20%	10	-23%	3%	-7%
CCCCNC(=S)N(C)/N=C/c1c(C)[nH]c2ccccc12	-3%	u	5	13µM*	u	0%
CCOC(=O)c1c(NC(=O)c2ccco2)sc2c1CCCCC2	-1%	u	-1	12%	4%	0%
COc1cc(/C=N/NC(=S)NC2CC3C=CC2C3)cc(OC)c1OC (centres undefined)	u	-11%	6	1.8µM*	4.5µM*	-15%
CCn1cc(C(=O)NCC(C)C)c(=O)c2cc(F)c(N3CCN(C(=O)c4ccco4)CC3)cc21	2%	u	-6	39%	-7%	-2%
Cc1ccc2nsnc2c1NS(=O)(=O)c1c(C)ccc2nsnc12	0%	0%	6	-30%	7%	1%
CCCN1CNc2c(c(=O)[nH]c(=S)n2CCc2cc(C)cc(C)c2)C1	x	x	28	x	x	x
OC(COc1cccc2ccccc12)CN1CCN(c2ccccc2Cl)CC1 (centres undefined)	0%	18µM*	0	-32%	-28%	u

Screening results from PubChem BioAssay.
